The nature of assay [1]: Nuclear factor erythroid 2-related factor 2/antioxidant responsive element (Nrf2/ARE) small molecule agonists: qHTS cell viability counter screen in human keratinocytes (AID 1919968; active means well fitted curve in the direction sought with a large enough effect in the repeat runs; an effect the other way counts as inactive or inconclusive; further: nearly all actives have a fitted effect of over 55% in size). The gist of the method:
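After a 5 h attachment period, ARE-reporter keratinocytes were dosed with compounds in DMSO and then cultured 23 h at 37 C. Cell viability came from CellTiter-Fluor signal read after a further 1 h.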

Assay [2] in a line: Nuclear factor erythroid 2-related factor 2/antioxidant responsive element (Nrf2/ARE) small molecule agonists: luciferase reporter gene qHTS assay in human keratinocytes (AID 1919969). Further: nearly all actives have a fitted effect of over 35% in size. Further: potency means the concentration at half of the fitted maximal effect.
Assay [3] concerns the target Gonadotropin-releasing hormone receptor (Homo sapiens) (UniProt P30968). Nature of the assay: Human gonadotropin-releasing hormone receptor (GnRHR) small molecule agonists, calcium flux assay in GnRHR-HEK293 cells (AID 1920063). Further: nearly all actives have a fitted effect of over 35% in size. The method in brief: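 We seeded human GnRHR-expressing HEK293 cells for 18 hours, loaded them with calcium dye for an hour at 37 C, added test compounds, and recorded fluorescence intensity kinetically for three minutes.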

Assay [4] concerns the target KiSS-1 receptor (Homo sapiens) (UniProt Q969F8). Nature of the assay: Human kisspeptin (KISS1R) small molecule agonists, calcium flux assay in KISS1R-HEK293 cells (AID 1920064; active means well fitted curve in the direction sought with a large enough effect in the repeat runs; an effect the other way counts as inactive or inconclusive). The gist of the method:
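Kinetic calcium assay, 1 s sampling over 3 min at Ex/Em 480/540, in HEK293 cells engineered with human KISS1R; compounds delivered in DMSO after 1 h dye loading.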

A short description of assay [5]: G protein-coupled receptor (GPCR) small molecule agonists, calcium flux assay: HEK293 wild type cell line counter screen (AID 1920065). The gist of the method:
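Calcium-sensitive dye, loaded 1 h at 37 C into cells cultured 18 h, reports compound-evoked calcium release as fluorescence (Ex/Em 480/540), measured over 3 min. Agonist mode; 15-point titrations, triplicate.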

The nature of assay [6]: p53 small molecule agonists, cell-based qHTS assay with human liver microsomes (AID 1963577).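 Further: p53 response element beta-lactamase reporter cells with liver microsomes plus NADPH.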 The method in brief:
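HLM-supplemented p53RE-bla reporter assay: 16 h compound exposure at 37 C, microsomes and NADPH each 0.5 mg/mL final, read by fluorescence intensity.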

Assay [7] is described as follows: p53 small molecule agonists, cell-based qHTS assay with rat liver microsomes (AID 1963578). The gist of the method: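 Quantitative HTS of the Tox21 10K library: p53RE-bla cells, rat liver microsomes plus NADPH at 0.5 mg/mL final each, 16 h at 37 C, beta-lactamase fluorescence detection.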
A short description of assay [8]: p53 small molecule agonists, cell-based qHTS assay with human liver microsomes: qHTS cell viability counter screen (AID 1963579). Further: nearly all actives have a fitted effect of over 45% in size. The gist of the method: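 Viability of p53RE-bla cells is measured as CellTiter-Glo luminescence following a 16 h, 37 C incubation with compound, liver microsomes from human donors and NADPH.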
The nature of assay [9]: p53 small molecule agonists, cell-based qHTS assay with rat liver microsomes: qHTS cell viability counter screen (AID 1963580). Further: nearly all actives have a fitted effect of over 45% in size. The method in brief:
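HCT-116 p53RE-bla, 4,000 cells/well, 5 h pre-incubation; cpd + rat liver microsomes 0.5 mg/mL + NADPH 0.5 mg/mL (final); 16 h, 37 C; CellTiter-Glo, 30 min RT; luminescence.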

Assay [10] can be described thus: p53 small molecule agonists, cell-based qHTS assay: qHTS cell viability counter screen (AID 1963581). Further: nearly all actives have a fitted effect of over 45% in size. The gist of the method: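 Following 5 h attachment, HCT-116 p53RE-bla cells took up compound for 16 h at 37 C; the reporter was read with B/G FRET substrate (2 h RT), and viability then via CellTiter-Glo ATP luminescence.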
Assay [11] is described as follows: p53 small molecule agonists, cell-based qHTS assay (AID 1963582; active means well fitted activation curve with a large enough effect in the signal ratio in the repeat runs, not every such curve was filed as active; the % refers to the signal ratio). The gist of the method:
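In this cell-based concentration-response screen, a p53 response element drives beta-lactamase; cells received DMSO-borne compounds after 5 h culture and were incubated a further 16 h before FRET substrate development.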

The target of assay [12] is 5-hydroxytryptamine receptor 2A (Homo sapiens) (UniProt P28223). Nature of the assay: 5-hydroxytryptamine receptor 2A (HTR2A) small molecule antagonists, cell-based qHTS assay (AID 1963586). Further: nearly all actives have a fitted effect of over 45% in size. The method in brief: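 Antagonist-mode intracellular calcium assay: DOI (4 nM) added after 5 min compound pre-incubation at room temperature to dye-loaded HTR2A-CHO cells. Fluorescence followed for 3 min, sampled every second.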

Assay [13] has the same target. Nature of the assay: 5-hydroxytryptamine receptor 2A (HTR2A) small molecule agonists, cell-based qHTS assay (AID 1963587). Further: nearly all actives have a fitted effect of over 30% in size. The method in brief:
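Kinetic calcium-flux fluorescence (2 min, 1 sec intervals) after compound addition in agonist mode. HTR2A-CHO cells were cultured 18 h, then dye-loaded 1 h at 37 C.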

For assay [14], the target named is Muscarinic acetylcholine receptor M1 (Homo sapiens) (UniProt P11229). Nature of the assay: Cholinergic receptor muscarinic 1 (CHRM1) small molecule antagonists, cell-based qHTS assay (AID 1963588). Further: nearly all actives have a fitted effect of over 40% in size. The method in brief: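 CHRM1-CHO calcium-flux assay, antagonist mode. Cells were seeded 18 h, dye-loaded 1 h at 37 C and given compound for 5 min at RT, then acetylcholine was added at 50nM. FDSS fluorescence was read 3 min; 15 concentrations, three runs.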

Assay [15] can be described thus: cAMP Responsive Elements (CRE) small molecule agonists, cell-based qHTS assay (AID 1963590). The method in brief: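 A CRE-responsive beta-lactamase reporter in HEK 293T cells was used. Treatment ran 3 h at 37 C; detection used LiveBLAzer B/G FRET substrate for 2 h at room temperature.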
Assay [16] is described as follows: cAMP Responsive Elements (CRE) small molecule antagonists, cell-based qHTS assay (AID 1963591; active means well fitted inhibition curve with a large enough effect in the signal ratio in the repeat runs, not every such curve was filed as active; the % refers to the signal ratio). The gist of the method: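 HEK293T cells carrying a CRE-driven beta-lactamase reporter receive compound and NKH477 (0.25 uM final) for 3 h. Fluorescence from LiveBLAzer B/G FRET substrate is read after 2 h at room temperature.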
Assay [17] concerns the target Beta-2 adrenergic receptor (Homo sapiens) (UniProt P07550). Nature of the assay: Adrenergic beta2 receptor (ADRB2) small molecule antagonists, cell-based qHTS assay (AID 1963592). Further: series mostly up to about 92 µM; nearly all actives have a fitted effect of over 50% in size. The method in brief: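 Cells (CHO, stable ADRB2 overexpression) incubated 18-20hr at 37C; compounds added from DMSO; agonist mix (1nM isoproterenol, 100uM IBMX, 25uM Ro-20-1724) added; 0.5hr RT; d2-cAMP and anti-cAMP-cryptate added; 1hr RT; 665/615 nm read.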

Assay [18] deals with D(2) dopamine receptor (Homo sapiens) (UniProt P14416). Nature of the assay: Dopamine D2 receptor (DRD2) small molecule agonists, cell-based qHTS assay (AID 1963594). Further: nearly all actives have a fitted effect of over 35% in size. The gist of the method: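 cAMP accumulation in DRD2-HEK293 cells measured by HTRF after 1 h detection; compounds added 10 min before NKH477 (200nM […]) forskolin-analogue stimulation, 30 min at room temperature, with Ro20-1724 present at 0.1 mM final.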

The target is the same in assay [19]. Nature of the assay: Dopamine D2 receptor (DRD2) small molecule antagonists, cell-based qHTS assay (AID 1963595; active means well fitted inhibition curve with a large enough effect in the signal ratio in the repeat runs, with a control signal flat; the % refers to the signal ratio). The method in brief:
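Stable D2 receptor HEK293 line, 24 h after seeding. Compound preincubated 10 min, then quinpirole (12 nM) with forskolin analogue NKH477 (200 nM), 30 min, room temperature. Detection by time-resolved FRET of cAMP.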

Assay [20] concerns the target Muscarinic acetylcholine receptor M1 (Homo sapiens) (UniProt P11229). Nature of the assay: Cholinergic receptor muscarinic 1 (CHRM1) small molecule agonists, cell-based qHTS assay (AID 1963589). Further: nearly all actives have a fitted effect of over 35% in size. The gist of the method:
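Measures agonist-induced intracellular calcium rise. Stable human CHRM1 CHO line, 1 h dye load at 37 C, compounds from DMSO, kinetic fluorescence read.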

Experimental findings from PubChem BioAssay (Tox21) are described below.

Inconclusive results are not listed. Activity calls are given as the source filed them. Unless noted, the call rests on the fitted dose curve.

Beta-2 adrenergic receptor (Homo sapiens), sequence (P07550 whole entry, looked up): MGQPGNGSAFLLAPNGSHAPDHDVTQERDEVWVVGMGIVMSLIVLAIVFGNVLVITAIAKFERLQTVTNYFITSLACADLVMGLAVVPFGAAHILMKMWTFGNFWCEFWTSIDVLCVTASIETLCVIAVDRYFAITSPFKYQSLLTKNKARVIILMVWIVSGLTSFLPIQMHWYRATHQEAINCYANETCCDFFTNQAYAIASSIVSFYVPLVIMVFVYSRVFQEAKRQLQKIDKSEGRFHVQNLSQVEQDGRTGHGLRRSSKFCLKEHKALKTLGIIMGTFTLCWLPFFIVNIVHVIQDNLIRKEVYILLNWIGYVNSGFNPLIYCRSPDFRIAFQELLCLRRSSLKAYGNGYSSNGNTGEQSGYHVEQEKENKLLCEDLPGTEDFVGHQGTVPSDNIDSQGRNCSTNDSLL
KiSS-1 receptor (Homo sapiens), sequence (Q969F8 whole entry, looked up): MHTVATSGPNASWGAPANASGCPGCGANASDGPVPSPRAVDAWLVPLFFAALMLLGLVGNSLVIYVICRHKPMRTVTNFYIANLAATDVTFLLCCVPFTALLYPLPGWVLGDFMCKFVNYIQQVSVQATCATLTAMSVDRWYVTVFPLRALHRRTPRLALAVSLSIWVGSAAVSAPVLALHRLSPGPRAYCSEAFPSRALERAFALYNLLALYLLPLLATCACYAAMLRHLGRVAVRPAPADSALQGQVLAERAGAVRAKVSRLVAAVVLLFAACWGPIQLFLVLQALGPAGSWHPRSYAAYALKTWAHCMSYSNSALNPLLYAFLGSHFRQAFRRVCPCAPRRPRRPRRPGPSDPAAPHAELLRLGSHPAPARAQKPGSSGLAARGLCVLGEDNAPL
D(2) dopamine receptor (Homo sapiens), sequence (P14416 whole entry, looked up): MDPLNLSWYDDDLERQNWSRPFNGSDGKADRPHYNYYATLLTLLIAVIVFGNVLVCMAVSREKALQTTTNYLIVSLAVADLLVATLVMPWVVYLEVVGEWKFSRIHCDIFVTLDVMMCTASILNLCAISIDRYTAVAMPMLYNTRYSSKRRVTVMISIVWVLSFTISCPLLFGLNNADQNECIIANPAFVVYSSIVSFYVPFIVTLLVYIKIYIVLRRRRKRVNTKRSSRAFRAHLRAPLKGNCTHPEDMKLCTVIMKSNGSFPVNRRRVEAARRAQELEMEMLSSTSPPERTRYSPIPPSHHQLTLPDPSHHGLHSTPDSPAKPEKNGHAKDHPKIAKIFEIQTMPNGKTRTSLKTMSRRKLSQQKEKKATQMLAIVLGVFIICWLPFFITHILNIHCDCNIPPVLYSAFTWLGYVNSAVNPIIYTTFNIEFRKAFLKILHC
Muscarinic acetylcholine receptor M1 (Homo sapiens), sequence (P11229 whole entry, looked up): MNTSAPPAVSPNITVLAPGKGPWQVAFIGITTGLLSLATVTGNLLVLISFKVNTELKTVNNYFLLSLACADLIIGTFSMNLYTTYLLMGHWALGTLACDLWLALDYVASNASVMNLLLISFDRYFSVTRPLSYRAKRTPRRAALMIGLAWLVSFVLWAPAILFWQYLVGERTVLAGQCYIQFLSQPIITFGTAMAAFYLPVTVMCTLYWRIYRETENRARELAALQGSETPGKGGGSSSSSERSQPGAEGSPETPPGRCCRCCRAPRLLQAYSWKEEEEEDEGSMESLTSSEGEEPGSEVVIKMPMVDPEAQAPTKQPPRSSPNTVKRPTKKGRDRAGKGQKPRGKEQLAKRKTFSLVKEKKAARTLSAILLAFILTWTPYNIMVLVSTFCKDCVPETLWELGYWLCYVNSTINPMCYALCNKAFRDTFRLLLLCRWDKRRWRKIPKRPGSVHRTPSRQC
Gonadotropin-releasing hormone receptor (Homo sapiens), sequence (P30968 whole entry, looked up): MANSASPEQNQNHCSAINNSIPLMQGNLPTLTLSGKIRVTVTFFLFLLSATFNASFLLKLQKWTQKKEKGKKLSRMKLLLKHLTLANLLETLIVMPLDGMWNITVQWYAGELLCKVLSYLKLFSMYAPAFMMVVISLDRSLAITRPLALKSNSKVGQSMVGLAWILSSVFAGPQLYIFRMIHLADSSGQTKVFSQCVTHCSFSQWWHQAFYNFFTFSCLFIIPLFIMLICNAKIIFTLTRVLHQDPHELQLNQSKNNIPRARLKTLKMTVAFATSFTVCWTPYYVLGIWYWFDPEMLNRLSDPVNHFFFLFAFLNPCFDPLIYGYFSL
5-hydroxytryptamine receptor 2A (Homo sapiens), sequence (P28223 whole entry, looked up): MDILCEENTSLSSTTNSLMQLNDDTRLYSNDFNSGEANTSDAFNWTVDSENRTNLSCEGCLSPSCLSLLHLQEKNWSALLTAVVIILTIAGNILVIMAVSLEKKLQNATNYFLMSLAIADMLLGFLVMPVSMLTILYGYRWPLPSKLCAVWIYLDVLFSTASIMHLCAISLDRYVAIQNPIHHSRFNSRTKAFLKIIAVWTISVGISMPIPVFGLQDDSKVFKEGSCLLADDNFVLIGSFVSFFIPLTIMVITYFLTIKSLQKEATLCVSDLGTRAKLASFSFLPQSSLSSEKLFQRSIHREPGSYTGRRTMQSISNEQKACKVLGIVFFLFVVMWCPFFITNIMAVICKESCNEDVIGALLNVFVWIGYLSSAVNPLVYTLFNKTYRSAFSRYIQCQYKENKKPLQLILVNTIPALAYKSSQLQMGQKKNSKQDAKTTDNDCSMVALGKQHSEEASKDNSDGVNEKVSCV

Consider `CCC(=O)OC/C=C(\C)CCC=C(C)C`, for which the Potency result in assay [1], in [2], in assay [3], in [4], in [5] and in assay [6] was “inactive” in each case. The Potency entry in assay [7], in assay [8], in [9], in [10], in assay [11] and in assay [12] was “inactive” throughout. In addition, the Potency result in assay [13], in assay [14], in assay [15], in assay [16], in assay [17] and in [18] was “inactive” throughout. The Potency result in assay [19] was “inactive”.

As for `CC(O)CCCCn1c(=O)c2c(ncn2C)n(C)c1=O` (configuration not stated), the Potency result in assay [1], in assay [2], in [3], in assay [4], in assay [5] and in assay [6] was “inactive” throughout. Besides, the Potency result in [7], in assay [8], in assay [9], in assay [10], in assay [11] and in assay [12] was “inactive” each time. For the same molecule, the Potency result in assay [13], in assay [14], in [15], in assay [16], in assay [18] and in [19] was “inactive” in each case.

In the case of `CCOC(=S)SSC(=S)OCC`, the Potency result in assay [1], in [3], in [4], in assay [5], in [6] and in [7] was “inactive” each time. In addition, the Potency entry in assay [8], in [9], in [10], in assay [11], in assay [12] and in [13] was “inactive” each time. The Potency entry in assay [20], in assay [15], in [16], in [17], in [18] and in assay [19] was “inactive” in each case. The Potency in assay [2] was 68.6 µM (active).

Consider `C#CC(O)CCC` (configuration not stated), for which the Potency entry in [1], in assay [2], in assay [3], in [4], in assay [5] and in assay [6] was “inactive” in each case. The Potency result in [7], in assay [8], in assay [9], in assay [10], in [11] and in assay [12] was “inactive” throughout. Moreover, the Potency result in assay [13], in assay [14], in [15], in assay [16], in [17] and in assay [19] was “inactive” in each case.

For the molecule `CCCCC(CC)COP(=O)(OCC(CC)CCCC)OCC(CC)CCCC` (configuration not stated), the Potency entry in assay [1], in assay [2], in assay [3], in assay [4], in assay [5] and in assay [6] was “inactive” each time. Further, the Potency entry in [7], in assay [8], in [9], in assay [10], in [11] and in [12] was “inactive” throughout. The Potency entry in assay [13], in assay [20], in assay [15], in assay [16], in assay [17] and in assay [18] was “inactive” in each case. The Potency result in assay [19] is “inactive”.

With `[Cl][Nd]([Cl])[Cl]`, the Potency result in assay [1], in assay [2], in assay [3], in assay [4], in [5] and in assay [6] was “inactive” throughout. For the same molecule, the Potency result in assay [7], in assay [8], in [9], in assay [10], in assay [11] and in assay [12] was “inactive” each time. For the same molecule, the Potency result in assay [13], in [20], in assay [15], in assay [16], in [17] and in [18] was “inactive” each time. For the same molecule, in assay [19], the Potency entry was “inactive”.

`Nc1c(Br)cc([N+](=O)[O-])cc1Br`: the Potency result in [1], in [2], in assay [3], in [4], in [5] and in assay [6] was “inactive” each time. Also, the Potency entry in assay [7], in assay [8], in assay [9], in assay [10], in [11] and in assay [12] was “inactive” throughout. In addition, the Potency entry in [13], in assay [14], in assay [15], in [16], in assay [17] and in assay [18] was “inactive” each time.

For the molecule `CC(C)CCCC(C)N` (configuration not stated), the Potency entry in assay [1], in [2], in assay [3], in assay [4], in assay [5] and in assay [6] was “inactive” each time. Further, the Potency entry in assay [7], in assay [8], in assay [9], in assay [10], in assay [11] and in assay [12] was “inactive” each time. Besides, the Potency entry in assay [13], in [20], in assay [15], in assay [16] and in assay [17] was “inactive” throughout.
